# Laboratory results: PubChem BioAssay (NCI)
# About 79,000 compounds went through this panel and 15% of them were active in at least one assay; those are over-represented in the sample as a whole. Values without a mark were called inactive. The source made the active and inactive calls. Rule as the data show it: active = growth inhibition above about 70%; inactive = the rest.
# Experiments:
# [1] = NCI Yeast Anticancer Drug Screen. Data for the rad52 strain (AID 147);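 also: 0% = growth of vehicle-treated control cultures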; details: S. cerevisiae rad52 mutant growth inhibition, hits give high values
# Method in brief: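 Growth of repair-deficient yeast cells was compared between compound-treated and vehicle-treated cultures to give percent inhibition.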
# [2] = NCI Yeast Anticancer Drug Screen. Data for the wt1 strain (AID 149);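 also: 0% = growth of vehicle-treated wt1 cultures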; details: S. cerevisiae wt1 strain (SPY 50644) growth inhibition, hits give high values
# Method in brief: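 Yeast wt1 strain exposed to compounds; growth inhibition measured relative to vehicle-treated controls.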
# [3] = NCI Yeast Anticancer Drug Screen. Data for the rad50EPP+ strain (AID 151);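 also: 0% = growth of vehicle-treated control cultures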; details: S. cerevisiae rad50 mutant strain, hits give high values
# Method in brief: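 Measured: growth inhibition of rad50EPP+ yeast. Reference: vehicle-treated controls. Screen uses strains with defined genetic alterations in DNA damage repair or cell cycle control.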
# [4] = NCI Yeast Anticancer Drug Screen. Data for the mgt1 strain (AID 153); details: S. cerevisiae mgt1 mutant growth inhibition, hits give high values
# Method in brief: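 Compounds were applied to mgt1 mutant yeast, and growth was then compared against vehicle-treated control cultures to give percent inhibition.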
# [5] = NCI Yeast Anticancer Drug Screen. Data for the rad50 strain (AID 155);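 also: 0% = growth of vehicle-only cultures of the same strain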; details: S. cerevisiae rad50 strain growth inhibition, hits give high values
# Method in brief: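 Yeast carrying a defined DNA repair defect were exposed to test compounds, and growth was compared with vehicle-treated controls to give percent inhibition.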
# [6] = NCI Yeast Anticancer Drug Screen. Data for the mec2-1 strain (AID 157); details: S. cerevisiae mec2-1 strain, hits give high values
# Method in brief: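 Compounds were applied to mec2-1 yeast cells. Their growth was then compared with that of vehicle-treated cultures to give growth inhibition.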
# [7] = NCI Yeast Anticancer Drug Screen. Data for the rad14 strain (AID 159);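 also: 0% = growth of vehicle-treated control cultures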; details: S. cerevisiae rad14 strain growth inhibition, hits give high values
# Method in brief: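 Yeast cells carrying a defined DNA-repair defect were exposed to compounds, and growth inhibition was calculated relative to vehicle-treated control cultures.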
# [8] = NCI Yeast Anticancer Drug Screen. Data for the sgs1 mgt1 strain (AID 161);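 also: 0% = growth of cultures given vehicle only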; details: S. cerevisiae sgs1 mgt1 strain, hits give high values
# Method in brief: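 This yeast growth screen uses a strain with defined DNA-repair lesions; compound-treated growth is compared with vehicle-treated growth.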
# [9] = NCI Yeast Anticancer Drug Screen. Data for the CLN2oe strain (AID 163);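 also: 0% = growth of vehicle-only control cultures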; details: S. cerevisiae CLN2oe strain, hits give high values
# Method in brief: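 Cells of an engineered yeast line with disturbed cell-cycle regulation are treated with compound. Inhibition of growth is then calculated relative to the vehicle-treated reference.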
# [10] = NCI Yeast Anticancer Drug Screen. Data for the cln2 rad14 strain (AID 165);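 also: 0% = growth equal to vehicle treated cultures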; details: S. cerevisiae cln2 rad14 strain, hits give high values
# Method in brief: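 Strain: cln2 rad14 yeast, altered in cell cycle control and DNA damage repair. Read-out: growth inhibition vs vehicle.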
# [11] = NCI Yeast Anticancer Drug Screen. Data for the bub3 strain (AID 167); details: S. cerevisiae bub3 mutant strain, hits give high values
# Method in brief: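 Compounds were applied to a genetically altered yeast strain carrying a cell-cycle control defect. Growth inhibition was scored against vehicle-treated controls.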
# [12] = NCI Yeast Anticancer Drug Screen. Data for the wt2 strain (AID 169);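 also: 0% = growth of vehicle-treated yeast cultures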; details: S. cerevisiae wt2 strain growth inhibition, hits give high values
# Method in brief: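 Growth of compound-treated yeast is measured and expressed as inhibition relative to vehicle-only controls.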
# [13] = NCI Yeast Anticancer Drug Screen. Data for the mlh1 strain (AID 171);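 also: 0% = growth of vehicle-treated control cultures of the same strain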; details: S. cerevisiae mlh1 strain growth inhibition, hits give high values
# Method in brief: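 Test agents were incubated with yeast bearing a defined DNA damage repair or cell cycle control alteration; values are growth inhibition normalised to vehicle-treated cultures.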
# [14] = NCI Yeast Anticancer Drug Screen. Data for the sgs1 strain (AID 173);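 also: 0% = growth of vehicle-only control cultures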; details: S. cerevisiae sgs1 mutant, hits give high values
# Method in brief: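 Strain with an altered DNA repair or cell cycle pathway exposed to compound. Growth then measured. Value = inhibition versus vehicle control.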
# [15] = NCI Yeast Anticancer Drug Screen. Data for the mlh1 rad18 strain (AID 175); details: S. cerevisiae mlh1 rad18 strain growth inhibition, hits give high values
# Method in brief: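 A repair-deficient yeast strain is exposed to test compound, and growth is scored relative to vehicle-treated controls.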
# [16] = NCI Yeast Anticancer Drug Screen. Data for the rad18 strain (AID 177); details: S. cerevisiae rad18 mutant growth inhibition, hits give high values
# Method in brief: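 DNA-repair-defective yeast; compound treatment; growth inhibition scored against vehicle.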
# [17] = at 5.0 µM (retest, dose inferred, filed as 0.5)
# [18] = at 50.0 µM (retest, dose inferred, filed as 5.0)
structure (smiles),measurement,setting,value
CCOC(=O)CC1(C)/C(=N\Nc2ccc([N+](=O)[O-])cc2[N+](=O)[O-])CCC2C1CCC1(C)C(C(C)CCCC(C)C)CCC21 (stereo not drawn),growth inhibition,[1]; at 1.2 µM,0%
same,growth inhibition,[1]; at 3.7 µM,0%
same,growth inhibition,[1]; at 11.0 µM,0%
same,growth inhibition,[1]; at 33.0 µM,1%
same,growth inhibition,[1]; at 100.0 µM,-2%
same,growth inhibition,[2]; at 1.2 µM,0%
same,growth inhibition,[2]; at 3.7 µM,-1%
same,growth inhibition,[2]; at 11.0 µM,-1%
same,growth inhibition,[2]; at 33.0 µM,-1%
same,growth inhibition,[2]; at 100.0 µM,-3%
same,growth inhibition,[3]; at 1.2 µM,-2%
same,growth inhibition,[3]; at 3.7 µM,-1%
same,growth inhibition,[3]; at 11.0 µM,-2%
same,growth inhibition,[3]; at 33.0 µM,-2%
same,growth inhibition,[3]; at 100.0 µM,1%
same,growth inhibition,[4]; at 1.2 µM,-1%
same,growth inhibition,[4]; at 3.7 µM,-3%
same,growth inhibition,[4]; at 11.0 µM,-2%
same,growth inhibition,[4]; at 33.0 µM,-1%
same,growth inhibition,[4]; at 100.0 µM,-5%
same,growth inhibition,[5]; at 1.2 µM,1%
same,growth inhibition,[5]; at 3.7 µM,2%
same,growth inhibition,[5]; [17],92% (active)
same,growth inhibition,[5]; at 11.0 µM,3%
same,growth inhibition,[5]; at 33.0 µM,0%
same,growth inhibition,[5]; [18],90% (active)
same,growth inhibition,[5]; at 50.0 µM,-50.5%
same,growth inhibition,[5]; at 100.0 µM,-1%
same,growth inhibition,[6]; at 1.2 µM,-4%
same,growth inhibition,[6]; at 3.7 µM,-4%
same,growth inhibition,[6]; [17],10%
same,growth inhibition,[6]; at 11.0 µM,-5%
same,growth inhibition,[6]; at 33.0 µM,-1%
same,growth inhibition,[6]; [18],10%
same,growth inhibition,[6]; at 50.0 µM,-6.8%
same,growth inhibition,[6]; at 100.0 µM,-5%
same,growth inhibition,[7]; at 1.2 µM,0%
same,growth inhibition,[7]; at 3.7 µM,-2%
same,growth inhibition,[7]; at 11.0 µM,-4%
same,growth inhibition,[7]; at 33.0 µM,-3%
same,growth inhibition,[7]; at 100.0 µM,-3%
same,growth inhibition,[8]; [17],6%
same,growth inhibition,[8]; [18],4%
same,growth inhibition,[8]; at 50.0 µM,-26.4%
same,growth inhibition,[9]; at 1.2 µM,-2%
same,growth inhibition,[9]; at 3.7 µM,-4%
same,growth inhibition,[9]; at 11.0 µM,6%
same,growth inhibition,[9]; at 33.0 µM,-2%
same,growth inhibition,[9]; at 100.0 µM,-5%
same,growth inhibition,[10]; [17],7%
same,growth inhibition,[10]; [18],-3%
same,growth inhibition,[10]; at 50.0 µM,-21.4%
same,growth inhibition,[11]; at 1.2 µM,-1%
same,growth inhibition,[11]; at 3.7 µM,-3%
same,growth inhibition,[11]; [17],-10%
same,growth inhibition,[11]; at 11.0 µM,-5%
same,growth inhibition,[11]; at 33.0 µM,-3%
same,growth inhibition,[11]; [18],-11%
same,growth inhibition,[11]; at 50.0 µM,-1.1%
same,growth inhibition,[11]; at 100.0 µM,-5%
same,growth inhibition,[12]; at 1.2 µM,0%
same,growth inhibition,[12]; at 3.7 µM,1%
same,growth inhibition,[12]; at 11.0 µM,0%
same,growth inhibition,[12]; at 33.0 µM,-1%
same,growth inhibition,[12]; at 100.0 µM,-1%
same,growth inhibition,[13]; at 1.2 µM,-1%
same,growth inhibition,[13]; at 3.7 µM,-3%
same,growth inhibition,[13]; at 11.0 µM,-2%
same,growth inhibition,[13]; at 33.0 µM,-3%
same,growth inhibition,[13]; at 100.0 µM,-3%
same,growth inhibition,[14]; at 1.2 µM,-1%
same,growth inhibition,[14]; at 3.7 µM,-3%
same,growth inhibition,[14]; at 11.0 µM,-2%
same,growth inhibition,[14]; at 33.0 µM,-1%
same,growth inhibition,[14]; at 100.0 µM,-2%
same,growth inhibition,[15]; [17],4%
same,growth inhibition,[15]; [18],2%
same,growth inhibition,[15]; at 50.0 µM,0.05%
same,growth inhibition,[16]; at 1.2 µM,-2%
same,growth inhibition,[16]; at 3.7 µM,-5%
same,growth inhibition,[16]; at 11.0 µM,-3%
same,growth inhibition,[16]; at 33.0 µM,-5%
same,growth inhibition,[16]; at 100.0 µM,-4%
O=C1C=C(Br)C(=O)c2ccccc21,growth inhibition,[1]; at 1.2 µM,6%
same,growth inhibition,[1]; at 3.7 µM,19%
same,growth inhibition,[1]; at 11.0 µM,94% (active)
same,growth inhibition,[1]; at 33.0 µM,99% (active)
same,growth inhibition,[1]; at 100.0 µM,99% (active)
same,growth inhibition,[2]; at 1.2 µM,10%
same,growth inhibition,[2]; at 3.7 µM,23%
same,growth inhibition,[2]; at 11.0 µM,73% (active)
same,growth inhibition,[2]; at 33.0 µM,99% (active)
same,growth inhibition,[2]; at 100.0 µM,99% (active)
same,growth inhibition,[3]; at 1.2 µM,19%
same,growth inhibition,[3]; at 3.7 µM,39%
same,growth inhibition,[3]; at 11.0 µM,95% (active)
same,growth inhibition,[3]; at 33.0 µM,99% (active)
same,growth inhibition,[3]; at 100.0 µM,98% (active)
same,growth inhibition,[4]; at 1.2 µM,11%
same,growth inhibition,[4]; at 3.7 µM,18%
same,growth inhibition,[4]; at 11.0 µM,96% (active)
same,growth inhibition,[4]; at 33.0 µM,99% (active)
same,growth inhibition,[4]; at 100.0 µM,99% (active)
same,growth inhibition,[5]; at 1.2 µM,9%
same,growth inhibition,[5]; at 3.7 µM,46%
same,growth inhibition,[5]; [17],27%
same,growth inhibition,[5]; at 11.0 µM,98% (active)
same,growth inhibition,[5]; at 33.0 µM,99% (active)
same,growth inhibition,[5]; [18],99% (active)
same,growth inhibition,[5]; at 50.0 µM,99.2% (active)
same,growth inhibition,[5]; at 100.0 µM,99% (active)
same,growth inhibition,[6]; at 1.2 µM,17%
same,growth inhibition,[6]; at 3.7 µM,37%
